Results from PubChem BioAssay AID1789 (The Scripps Research Institute Molecular Screening Center, 2009).
The campaign covered roughly 290,000 compounds. About 2,700 (0.93%) were called active. The list comes from a sample in which actives are over-represented; it also holds similar structures and randomly drawn compounds. Unmarked numbers belong to inactive results.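 The calls were made as follows: active = inhibition above the screen-wide mean plus 3 SD, computed separately per campaign (cut at about 16% in these data); inactive = the rest.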

These compounds were tested on Heat shock protein HSP 90 (rabbit reticulocyte lysate; luciferase refolding) (assay: inhibitors of HSP90 chaperone activity – cell lysate, luminescence, primary screen (AID 1789;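 also: 0% = DMSO wells and 100% = 60 µM geldanamycin wells; inhibitors lower the luminescence because luciferase stays unfolded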)). Conditions: 3 h, at 5.6 µM, active compounds read high.

SMILES | inhibition
C=C(C)COc1ccc(-c2ncncc2-c2ccc(OC)cc2)c(O)c1 | 3.58%
Clc1ccc(-c2cc(-c3ccccn3)on2)c(Cl)c1 | 38.6% (active)
O=C(C1CCC1)N1CCN(c2ccccc2)CC1 | -0.73%
Cc1nc2cc(NC(=O)NC3CC3)ccc2n1C | -3.15%
CCCCCNC(=O)c1cccnc1SCC(=O)Nc1ccccc1OC | 0.66%
O=C(Oc1cccc(C(=S)N2CCOCC2)c1)c1cccc(Cl)c1 | -2.58%
Cn1cc([N+](=O)[O-])c(C(=O)Nc2cnn(Cc3ccc(F)cc3)c2)n1 | -0.28%
O=C(/C=C\NCC(=O)c1ccccc1)c1ccccc1 | 2.9%
Cc1cccc(NC(=O)c2ccc(COc3ccccc3[N+](=O)[O-])o2)n1 | -1.06%
COc1cc(OC)c(C(=S)N2CCCC2)cc1OC | -0.17%
CCN(C(=O)COc1ccc(C(=O)c2ccccc2)cc1)c1ccccc1 | 2.9%
COc1cc(NC(=O)CSc2ccc(-c3cccnc3)nn2)cc(OC)c1 | -0.99%
COCCn1c(SCc2nnc(-c3ccc(OC)c(OC)c3)o2)nc2sc3c(c2c1=O)CCC3 | 1.74%
CCOC(=O)c1cc(Sc2ccccc2N)cc(C(=O)OCC)n1 | 7.9%
NC(=O)c1ccc(NC(=O)COC(=O)c2c3c(nc4ccccc24)/C(=C\c2ccc4c(c2)OCO4)CCC3)cc1 | -5.16%
O=C(Nc1ccn(Cc2ccccc2)n1)c1cccc(F)c1 | 11.1%
COc1ccc(CNC(=O)CCn2cccc2)cc1 | 3.81%
Cc1cc(C)nc(S/C=C/C(=O)c2ccccc2)n1 | 34.3% (active)
CCOc1ccc(NC(=O)[C@H](C)NC(=O)C2CC(=O)N(c3ccc(OC)cc3)C2)cc1 (stereo partly drawn) | 2.77%
CC(C)CNC(=O)CC(NCC(C)C)C(=O)O (stereo not drawn) | 21.9% (active)
Cc1csc(NC(=O)CSc2nc(=O)cc(N)n2-c2ccc(F)cc2)n1 | -4.86%
CN(Cc1ccccc1)C(=O)C1CCCN(c2ncnc3c2nc2n3CCCCC2)C1 (stereo not drawn) | -4.53%
O=C1c2ccccc2C(Nc2ccc3c(c2)OCCO3)N1Cc1ccco1 (stereo not drawn) | 16.6% (active)
C=CCNc1ncnc2ccc(Br)cc12 | -3.86%
CC1CCN(CC(O)COc2ccc(C(=O)c3ccccc3)cc2)CC1 (stereo not drawn) | -4.35%

SMILES | inhibition
Cc1cccc(NC(=O)Nc2ccc3c(c2)OCO3)n1 | -5.1%
COc1ccc(NC(=O)c2ccco2)cc1NC(=O)c1ccc(C#N)cc1F | -0.59%
Cc1ccc(SCC(=O)NNC(=O)c2ccc(S(C)(=O)=O)cc2)cc1 | 2.29%
COc1ccc(Nc2ncnc3ccc(Br)cc23)c(OC)c1 | 35.7% (active)
C=C(C)CNC(=O)c1ccc(OC2CCN(C(=O)COC)CC2)cc1 | 2.35%
O=C(CN1C(=O)c2ccccc2S1(=O)=O)NC1CCCCC1 | 0.8%
COCC1CCN(C(=O)C2CCC(=O)N(Cc3cccc(C(F)(F)F)c3)C2)CC1 (stereo not drawn) | 2.25%
COc1ccc(C(=S)Nc2ccccc2)cc1 | -0.81%
Cc1cccc(C)c1Nc1nnc(SCC(=O)Nc2sccc2C#N)s1 | 3.59%
O=Cc1c(Nc2ccccc2Cl)nc2ccccn2c1=O | 0.05%
O=C(Cc1ccccc1)N1CCN(S(=O)(=O)c2ccc([N+](=O)[O-])cc2)CC1 | 20% (active)
Oc1c(Cl)cc(Cl)cc1/C=N/c1ncn[nH]1 | -0.17%
CCN1CCN(Cc2nc3c(c(=O)n(C)c(=O)n3C)n2CC(=O)c2ccccc2)CC1 | 0.91%
CCOC(=O)CSc1nc2ccc(C)cc2n2cnnc12 | -0.11%
Cc1nc2cc3c(cc2s1)OCO3 | 5.26%
COCc1cc(=O)[nH]c(-c2ccc(C(F)(F)F)cc2)n1 | -1.15%
COc1ccc(-c2cn3cccnc3n2)cc1 | 0%
COc1ccc2c(c1)C(NS(=O)(=O)OCC(Cl)(Cl)Cl)CCC2 (stereo not drawn) | -3.42%
CC(C)C[C@H](NC(=O)C1CC(=O)N(c2ccc3c(c2)OCCO3)C1)C(=O)NC1CCCC1 (stereo partly drawn) | -1.77%
S=c1[nH]nc(-c2ccco2)n1/N=C/c1ccccc1 | 1.32%
O=C(O)c1ccc(N=NN2CCOCC2)cc1 | 20.6% (active)
O=C(Nc1cccnc1)c1cccc(S(=O)(=O)N2CCCC2)c1 | -0.49%
Cc1cccc(NC(=O)/C=C/c2ccc3c(c2)OCO3)n1 | 22.8% (active)
Brc1ccc2nc(N3CCCC3)sc2c1 | 7.29%
COc1ccc(Cl)cc1-n1c(=S)sc2c(=O)n(-c3ccc(F)cc3)c(SCC(=O)O)nc21 | -4.32%

SMILES | inhibition
O=C(/C=C/c1ccc2c(c1)OCO2)NCc1cn2cc(Cl)ccc2n1 | -0.84%
COc1cccc(CNS(=O)(=O)c2ccc3c(c2)CC(C)N3C(C)=O)c1 (stereo not drawn) | -0.03%
CCN(CC)Cc1nc2sc(C)c(C)c2c(=O)[nH]1 | 2.4%
O=C(NC1CCCCC1)C1c2ccccc2C(=O)N1Cc1ccco1 (stereo not drawn) | -0.31%
Cc1cc(N/C=C\C(=O)c2ccc(Cl)c(Cl)c2)no1 | -0.49%
CC(C)(C)c1ccc(C(=O)NCCn2c(N)c(C#N)c3nc4ccccc4nc32)cc1 | 2.15%
CCc1ccccc1NC(=O)[C@@H]1CCC(=O)N1C1OC(=O)c2c1ccc(OC)c2OC (stereo partly drawn) | -1.1%
Cc1cc(C(=O)COC(=O)C2CC2)c(C)n1-c1ccc(F)cc1 | 84.2% (active)
Nc1ccccc1SC(C[N+](=O)[O-])c1ccccc1 (stereo not drawn) | -4.32%
Clc1cccc(N=C2NN=C(c3ccc4c(c3)OCCO4)CS2)c1 | 38.8% (active)
COc1ccc(Cl)cc1NC(=O)Cn1nc(-c2ccc(C)cc2)n(C)c1=S | 17.9% (active)
COc1ccc(N(CC(=O)NCC2CCCO2)C(=O)CCC(=O)Nc2nccs2)c(OC)c1 (stereo not drawn) | 1.16%
O=C(Nc1cccnc1)c1noc2c1CCCCC2 | 39.9% (active)
O=C(Nc1ccc(Cl)cc1)c1cccc(OC(=S)N2CCOCC2)c1 | -7.8%
Cc1cccc(C(=O)NCCCN(C)CCCNC(=O)c2cccc(C)c2)c1 | -1.31%
CCOC(=O)c1ccccc1NS(=O)(=O)c1c(C)nc2sccn2c1=O | -1.63%
Cc1ccc(NC(=O)c2csc3c2CCCC3)cc1 | 1.71%
COc1ccc(NC(=O)/C(C#N)=C\c2cc(OC)c(OCc3ccc(C(=O)O)cc3)cc2Br)cc1 | -2.4%
Cc1ccc(-c2csc(N3CCN(c4cc5c(cc4Cl)nc(-c4ccncc4)n5CCOCCO)CC3)n2)cc1 | 0.37%
O=C(NCc1cccnc1)c1ccccc1NC(=O)c1c(F)cccc1F | -0.75%
Cc1cc(C)nc(N2CCC(C(=O)Nc3ccc4c(c3)OCCO4)CC2)n1 | 0.65%
CS(=O)(=O)N1CCN(C(=O)Cc2ccccc2)CC1 | -2.11%
Cc1ccc(NC(=O)C(=O)NCc2ccc(/C=N/NC(=O)c3c(C)nc4cc(C)ccn34)o2)cc1 | 0.35%
CN(c1ccc2nc3ccccc3c(=O)n2n1)C1CCCCC1 | 85.9% (active)
Cc1c(C(=O)N(C)CCc2cnn(C)c2)oc2c(F)cccc12 | -3.1%

SMILES | inhibition
COc1cc(/C=C2/C(=O)NN(c3cccc(Cl)c3)C2=O)cc(Br)c1O | 4.77%
O=C(CCc1c[nH]c2ccccc12)NCCOc1ccccc1 | -0.52%
COc1cccc(C(=O)NNC(=O)/C=C/c2ccccc2)c1 | -8.89%
CCn1cc(/C=C(\NC(=O)c2ccc(C)cc2)C(=O)NCCN2CCOCC2)c2ccccc21 | 3.27%
COc1ccc(Cl)cc1C(=O)NCC#N | -11.2%
O=C(c1ccc(Br)o1)N1CCN(CCOc2ccccc2)CC1 | -4.13%
Cc1nc([N+](=O)[O-])cn1CC(=O)Nc1ccc(Cl)cc1 | -5.8%
Cc1sc2nc(CSCC(=O)Nc3c(Cl)cccc3Cl)[nH]c(=O)c2c1C | 35.8% (active)
COc1cc(/C=C(\C#N)c2nc3ccccc3[nH]2)ccc1O | -1.74%
Cc1ccc2c(cnn2C(=O)CCC(=O)NC2CCCC2)c1 | -3.9%
Cc1cccnc1CCNC(=O)C1CCC(=O)N(Cc2cccc(F)c2)C1 (stereo not drawn) | -3.21%
Cc1nnc(SCC(=O)N2c3ccccc3C(C)(c3ccc(Cl)cc3)CC2(C)C)s1 (stereo not drawn) | 58.2% (active)
O=[N+]([O-])c1ccc(F)cc1Oc1nc(-c2cccnc2)nc2ccccc12 | 2.73%
Cc1csc(SCC(=O)Nc2sccc2C#N)n1 | 17.4% (active)
CCCCOCCCNC(=O)c1ccccc1OCC | 29.5% (active)
CCOc1ccc(-c2nnc(-c3ccco3)o2)cc1 | 30.8% (active)
COc1ccc2[nH]c(=O)c(CN(Cc3cccnc3)S(=O)(=O)c3ccccc3F)cc2c1 | 1.17%
CCCCC(=O)Nc1nc(C)c(-c2csc(Nc3ccc(Cl)cc3)n2)s1 | 16.9% (active)
COC(=O)C1[C@H]2SC(C)(C)C(C(=O)OC)N2C(=O)N1Cc1nc2ccccc2s1 (stereo partly drawn) | 26.1% (active)
COCCN(C(=O)CCC(=O)Nc1nccs1)C(C(=O)NCCC(C)C)c1ccc(F)cc1 (stereo not drawn) | 2.45%
CCC(=C/c1sc2ccc3ccccc3c2[n+]1C)/C=C1\Sc2ccc3ccccc3c2N1C | 19.1% (active)
CCOc1cccc(/C=C/c2ccc3ccccc3n2)c1OC(C)=O | 11.8%
CC1(C)SC2C(NC(=O)COc3ccccc3)C(=O)N2C1C(=O)O (stereo not drawn) | -3.05%
